# Data: publication PMC7862700, “An all-to-all approach to the identification of sequence-specific readers for epigenetic DNA modifications on cytosine”
# Tests used:
# Test in all cases: DAPPL (digital affinity profiling via proximity ligation, sequencing); 10 mM Tris-HCl pH 7.5, 50 mM NaCl, 1 mM DTT, 4% glycerol, room temperature, 30 min; GST-TFs on glutathione beads, 16-mer random dsDNA library, 0.1% formaldehyde crosslink after washing; high values mean tight binding
# FEV = molecular target: T1, FEV (Homo sapiens, UniProt Q99581 1-238); conditions: protein: recombinant; tags: N-terminal GST; dsDNA, one strand shown
# T1 sequence: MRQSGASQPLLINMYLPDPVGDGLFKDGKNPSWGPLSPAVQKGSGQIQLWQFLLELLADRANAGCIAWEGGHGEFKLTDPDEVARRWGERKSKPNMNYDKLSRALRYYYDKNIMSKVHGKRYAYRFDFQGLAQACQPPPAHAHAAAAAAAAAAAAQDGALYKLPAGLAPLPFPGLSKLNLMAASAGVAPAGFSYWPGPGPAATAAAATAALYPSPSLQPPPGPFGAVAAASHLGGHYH
# Outline: (§1)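 Binding signal is each hexamer's read frequency for a factor divided by its frequency in the tag-only sample. The factors were GST-fused human transcription factors from yeast, captured on glutathione beads, DNA-barcoded and pooled with that sample. Pools were incubated with 200 nmole of a random double-stranded 16-mer DNA library in Tris/NaCl/DTT/glycerol buffer at room temperature for 30 min, then washed, crosslinked with 0.1% formaldehyde, proximity-ligated with BsaI/T4 ligase (1 h, 37 °C), PCR-amplified and sequenced on an Illumina NextSeq500.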
# ETV5 = ETV5 (Homo sapiens, UniProt P41161 1-510); conditions: protein: recombinant; tags: N-terminal GST; dsDNA, one strand shown
# Chain of ETV5 (P41161 whole entry): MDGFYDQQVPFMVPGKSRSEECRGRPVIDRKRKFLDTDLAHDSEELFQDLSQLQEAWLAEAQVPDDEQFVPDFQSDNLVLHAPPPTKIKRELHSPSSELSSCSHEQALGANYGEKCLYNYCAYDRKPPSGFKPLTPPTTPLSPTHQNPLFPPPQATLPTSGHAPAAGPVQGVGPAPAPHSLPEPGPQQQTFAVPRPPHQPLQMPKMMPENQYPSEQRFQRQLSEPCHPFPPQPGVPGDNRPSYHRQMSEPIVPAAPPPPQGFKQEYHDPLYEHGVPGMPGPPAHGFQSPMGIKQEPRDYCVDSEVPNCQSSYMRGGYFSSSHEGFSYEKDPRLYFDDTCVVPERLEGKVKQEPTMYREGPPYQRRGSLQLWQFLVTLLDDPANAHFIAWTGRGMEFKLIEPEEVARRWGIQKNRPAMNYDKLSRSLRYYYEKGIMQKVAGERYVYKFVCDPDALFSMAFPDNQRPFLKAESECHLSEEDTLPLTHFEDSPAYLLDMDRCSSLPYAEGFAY
# Outline: as §1
# HSF1 = HSF1 (Homo sapiens, UniProt Q00613 1-529); conditions: protein: recombinant; tags: N-terminal GST; chain copies: 3; dsDNA, one strand shown
# Chain of HSF1 (Q00613 whole entry): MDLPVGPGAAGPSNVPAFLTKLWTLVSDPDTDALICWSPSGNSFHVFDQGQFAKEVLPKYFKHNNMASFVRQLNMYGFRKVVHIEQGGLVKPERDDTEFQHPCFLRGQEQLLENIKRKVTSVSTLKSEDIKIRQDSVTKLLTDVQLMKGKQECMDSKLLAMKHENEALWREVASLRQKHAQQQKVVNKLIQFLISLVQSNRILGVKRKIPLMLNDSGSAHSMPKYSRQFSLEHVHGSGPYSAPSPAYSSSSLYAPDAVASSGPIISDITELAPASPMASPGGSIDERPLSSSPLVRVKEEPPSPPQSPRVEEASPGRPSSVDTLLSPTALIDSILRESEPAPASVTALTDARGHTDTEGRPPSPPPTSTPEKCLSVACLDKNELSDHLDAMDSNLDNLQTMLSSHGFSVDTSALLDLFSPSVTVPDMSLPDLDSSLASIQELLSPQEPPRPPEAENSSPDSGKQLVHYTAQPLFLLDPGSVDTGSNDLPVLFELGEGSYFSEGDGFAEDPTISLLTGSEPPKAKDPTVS
# Outline: as §1
# SPIC = molecular target: T2, SPIC (Homo sapiens, UniProt Q8N5J4 1-248); conditions: protein: recombinant; tags: N-terminal GST; dsDNA, one strand shown
# T2 sequence: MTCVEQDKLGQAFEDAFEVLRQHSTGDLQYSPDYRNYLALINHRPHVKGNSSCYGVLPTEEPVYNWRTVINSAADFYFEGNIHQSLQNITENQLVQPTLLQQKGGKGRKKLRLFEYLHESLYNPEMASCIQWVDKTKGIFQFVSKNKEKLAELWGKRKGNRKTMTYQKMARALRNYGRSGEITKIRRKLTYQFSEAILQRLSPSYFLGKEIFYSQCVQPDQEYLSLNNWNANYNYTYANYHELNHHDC
# Outline: as §1
# ELF4 = ELF4 (Homo sapiens, UniProt Q99607 1-663); conditions: protein: recombinant; tags: N-terminal GST; dsDNA, one strand shown
# Chain of ELF4 (Q99607 whole entry): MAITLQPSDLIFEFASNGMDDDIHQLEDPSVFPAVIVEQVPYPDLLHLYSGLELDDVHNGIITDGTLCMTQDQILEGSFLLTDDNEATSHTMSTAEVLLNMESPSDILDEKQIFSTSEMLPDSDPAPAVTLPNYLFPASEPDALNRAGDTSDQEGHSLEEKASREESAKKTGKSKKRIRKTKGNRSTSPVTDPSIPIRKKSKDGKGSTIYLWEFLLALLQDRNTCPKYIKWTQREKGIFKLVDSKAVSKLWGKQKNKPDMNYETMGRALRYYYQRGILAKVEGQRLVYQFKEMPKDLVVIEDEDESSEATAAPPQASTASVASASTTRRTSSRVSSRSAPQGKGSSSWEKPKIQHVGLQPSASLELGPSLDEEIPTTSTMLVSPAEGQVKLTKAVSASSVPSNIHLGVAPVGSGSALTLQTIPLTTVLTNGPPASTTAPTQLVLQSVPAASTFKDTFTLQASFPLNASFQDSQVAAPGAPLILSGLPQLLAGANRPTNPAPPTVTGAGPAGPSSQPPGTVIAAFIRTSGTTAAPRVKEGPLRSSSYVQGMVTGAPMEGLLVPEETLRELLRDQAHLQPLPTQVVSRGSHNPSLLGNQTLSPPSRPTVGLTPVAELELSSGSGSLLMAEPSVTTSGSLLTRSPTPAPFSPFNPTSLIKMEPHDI
# Outline: as §1
# ELK4 = molecular target: T3, ELK4 (Homo sapiens, UniProt P28324-2 1-405); conditions: protein: recombinant; tags: N-terminal GST; dsDNA, one strand shown
# T3 sequence: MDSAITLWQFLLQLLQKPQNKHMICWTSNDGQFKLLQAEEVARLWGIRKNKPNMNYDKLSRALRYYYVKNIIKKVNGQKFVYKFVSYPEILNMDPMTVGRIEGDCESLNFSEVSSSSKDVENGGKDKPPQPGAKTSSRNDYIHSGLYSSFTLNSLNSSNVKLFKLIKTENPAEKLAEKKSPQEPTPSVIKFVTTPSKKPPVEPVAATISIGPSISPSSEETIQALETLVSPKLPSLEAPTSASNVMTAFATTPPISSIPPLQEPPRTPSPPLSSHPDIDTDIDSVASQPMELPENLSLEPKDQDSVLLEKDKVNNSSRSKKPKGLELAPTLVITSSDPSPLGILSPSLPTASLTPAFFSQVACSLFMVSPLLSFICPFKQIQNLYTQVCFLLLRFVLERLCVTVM
# Outline: as §1
# ETV2 = molecular target: T4, ETV2 (Homo sapiens, UniProt O00321 1-342); conditions: protein: recombinant; tags: N-terminal GST; dsDNA, one strand shown
# T4 sequence: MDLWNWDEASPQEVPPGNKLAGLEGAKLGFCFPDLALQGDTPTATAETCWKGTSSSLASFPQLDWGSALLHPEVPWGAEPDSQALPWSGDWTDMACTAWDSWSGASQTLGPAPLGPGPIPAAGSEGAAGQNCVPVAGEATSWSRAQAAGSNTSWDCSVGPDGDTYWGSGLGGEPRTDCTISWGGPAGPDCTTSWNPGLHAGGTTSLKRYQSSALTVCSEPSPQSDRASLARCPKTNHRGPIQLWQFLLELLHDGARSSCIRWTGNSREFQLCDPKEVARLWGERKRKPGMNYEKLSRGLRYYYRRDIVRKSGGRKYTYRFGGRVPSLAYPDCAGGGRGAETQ
# Outline: as §1
# ELF3 = molecular target: T5, ELF3 (Homo sapiens, UniProt P78545 1-371); conditions: protein: recombinant; tags: N-terminal GST; dsDNA, one strand shown
# T5 sequence: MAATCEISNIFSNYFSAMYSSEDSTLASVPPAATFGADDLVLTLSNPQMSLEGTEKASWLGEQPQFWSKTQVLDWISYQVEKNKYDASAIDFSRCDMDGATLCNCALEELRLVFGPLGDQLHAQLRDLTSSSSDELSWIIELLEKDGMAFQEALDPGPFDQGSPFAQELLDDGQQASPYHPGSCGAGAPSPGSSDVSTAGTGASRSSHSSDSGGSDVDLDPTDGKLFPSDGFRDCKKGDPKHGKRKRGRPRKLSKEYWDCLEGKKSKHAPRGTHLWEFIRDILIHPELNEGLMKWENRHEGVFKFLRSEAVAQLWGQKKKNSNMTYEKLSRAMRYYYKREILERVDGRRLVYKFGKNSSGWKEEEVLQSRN
# Outline: as §1
# CRX = CRX (Homo sapiens, UniProt O43186 1-299); conditions: protein: recombinant; tags: N-terminal GST; dsDNA, one strand shown
# Chain of CRX (O43186 whole entry): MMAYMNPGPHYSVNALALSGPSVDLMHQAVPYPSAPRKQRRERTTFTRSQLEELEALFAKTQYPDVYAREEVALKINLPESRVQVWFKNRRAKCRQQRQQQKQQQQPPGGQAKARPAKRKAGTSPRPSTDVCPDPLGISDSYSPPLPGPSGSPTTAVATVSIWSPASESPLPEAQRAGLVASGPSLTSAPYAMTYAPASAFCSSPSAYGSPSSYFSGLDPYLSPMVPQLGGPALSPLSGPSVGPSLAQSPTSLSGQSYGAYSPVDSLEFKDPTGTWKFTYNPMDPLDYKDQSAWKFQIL
# Outline: as §1
# ETV1 = ETV1 (Homo sapiens, UniProt P50549 1-477); conditions: protein: recombinant; tags: N-terminal GST; dsDNA, one strand shown
# Chain of ETV1 (P50549 whole entry): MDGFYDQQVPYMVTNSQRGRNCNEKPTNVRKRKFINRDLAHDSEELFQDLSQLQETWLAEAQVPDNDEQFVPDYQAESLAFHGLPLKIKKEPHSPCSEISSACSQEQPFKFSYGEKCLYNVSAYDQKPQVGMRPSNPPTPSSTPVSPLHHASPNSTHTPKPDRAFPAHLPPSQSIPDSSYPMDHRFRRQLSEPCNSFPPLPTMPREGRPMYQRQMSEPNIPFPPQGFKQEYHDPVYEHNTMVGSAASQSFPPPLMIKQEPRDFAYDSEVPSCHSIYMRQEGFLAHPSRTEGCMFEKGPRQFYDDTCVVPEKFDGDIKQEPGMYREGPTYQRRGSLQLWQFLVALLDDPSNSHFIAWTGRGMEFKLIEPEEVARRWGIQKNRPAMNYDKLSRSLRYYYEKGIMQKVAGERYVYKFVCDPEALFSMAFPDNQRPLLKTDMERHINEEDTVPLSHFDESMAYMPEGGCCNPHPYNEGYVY
# Outline: as §1
# ERF = molecular target: T6, ERF (Homo sapiens, UniProt P50548 1-548); conditions: protein: recombinant; tags: N-terminal GST; dsDNA, one strand shown
# T6 sequence: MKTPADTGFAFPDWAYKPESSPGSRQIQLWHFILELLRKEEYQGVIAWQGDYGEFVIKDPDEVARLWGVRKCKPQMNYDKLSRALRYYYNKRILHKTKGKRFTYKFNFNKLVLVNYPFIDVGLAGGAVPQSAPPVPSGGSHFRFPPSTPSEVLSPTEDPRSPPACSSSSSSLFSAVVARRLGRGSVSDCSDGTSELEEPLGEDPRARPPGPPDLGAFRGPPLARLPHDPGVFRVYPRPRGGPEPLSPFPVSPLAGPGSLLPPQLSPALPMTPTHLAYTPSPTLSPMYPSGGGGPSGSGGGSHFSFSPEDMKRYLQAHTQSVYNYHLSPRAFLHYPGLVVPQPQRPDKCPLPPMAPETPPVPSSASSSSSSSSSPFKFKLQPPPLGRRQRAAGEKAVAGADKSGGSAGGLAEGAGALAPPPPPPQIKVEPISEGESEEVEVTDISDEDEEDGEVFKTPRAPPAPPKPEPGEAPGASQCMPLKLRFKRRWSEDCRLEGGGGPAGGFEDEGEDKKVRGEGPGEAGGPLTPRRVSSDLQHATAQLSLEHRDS
# Outline: as §1
# ETV3L = molecular target: T7, ETV3L (Homo sapiens, UniProt Q6ZN32 1-361); conditions: protein: recombinant; tags: N-terminal GST; dsDNA, one strand shown
# T7 sequence: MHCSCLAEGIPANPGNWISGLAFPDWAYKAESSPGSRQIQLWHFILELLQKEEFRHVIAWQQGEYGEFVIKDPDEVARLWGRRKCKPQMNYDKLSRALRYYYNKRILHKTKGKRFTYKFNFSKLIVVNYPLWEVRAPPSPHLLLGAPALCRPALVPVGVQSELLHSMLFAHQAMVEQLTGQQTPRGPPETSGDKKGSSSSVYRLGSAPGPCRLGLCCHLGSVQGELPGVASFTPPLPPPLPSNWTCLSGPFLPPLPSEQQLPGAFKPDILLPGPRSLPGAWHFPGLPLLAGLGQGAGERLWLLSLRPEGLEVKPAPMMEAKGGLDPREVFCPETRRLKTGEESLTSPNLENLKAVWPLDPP
# Outline: as §1
# ETS2 = molecular target: T8, ETS2 (Homo sapiens, UniProt P15036 1-469); conditions: protein: recombinant; tags: N-terminal GST; dsDNA, one strand shown
# T8 sequence: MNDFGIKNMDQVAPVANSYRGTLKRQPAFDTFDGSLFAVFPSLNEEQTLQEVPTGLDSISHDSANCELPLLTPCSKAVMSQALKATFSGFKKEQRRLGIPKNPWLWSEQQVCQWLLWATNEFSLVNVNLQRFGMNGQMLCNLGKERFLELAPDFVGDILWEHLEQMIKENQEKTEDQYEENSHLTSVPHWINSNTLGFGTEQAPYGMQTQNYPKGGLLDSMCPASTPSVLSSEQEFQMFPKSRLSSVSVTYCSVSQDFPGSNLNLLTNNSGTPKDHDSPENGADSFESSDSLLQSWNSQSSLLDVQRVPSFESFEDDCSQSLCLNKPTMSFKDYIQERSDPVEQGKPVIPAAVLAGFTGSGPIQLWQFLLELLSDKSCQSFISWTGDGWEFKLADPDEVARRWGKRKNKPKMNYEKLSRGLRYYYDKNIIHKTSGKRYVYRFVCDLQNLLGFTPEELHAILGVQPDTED
# Outline: as §1
# SPDEF = molecular target: T9, SPDEF (Homo sapiens, UniProt O95238 1-335); conditions: protein: recombinant; tags: N-terminal GST; dsDNA, one strand shown
# T9 sequence: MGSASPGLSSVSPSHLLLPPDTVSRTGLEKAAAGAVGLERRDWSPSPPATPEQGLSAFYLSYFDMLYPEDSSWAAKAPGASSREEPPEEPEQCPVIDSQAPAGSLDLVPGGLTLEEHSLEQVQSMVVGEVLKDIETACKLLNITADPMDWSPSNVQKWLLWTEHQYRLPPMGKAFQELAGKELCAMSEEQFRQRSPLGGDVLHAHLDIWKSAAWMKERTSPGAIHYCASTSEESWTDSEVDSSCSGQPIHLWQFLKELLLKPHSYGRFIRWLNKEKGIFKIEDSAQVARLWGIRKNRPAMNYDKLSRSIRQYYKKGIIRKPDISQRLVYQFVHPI
# Outline: as §1
# ETV7 = molecular target: T10, ETV7 (Homo sapiens, UniProt Q9Y603 1-341); conditions: protein: recombinant; tags: N-terminal GST; dsDNA, one strand shown
# T10 sequence: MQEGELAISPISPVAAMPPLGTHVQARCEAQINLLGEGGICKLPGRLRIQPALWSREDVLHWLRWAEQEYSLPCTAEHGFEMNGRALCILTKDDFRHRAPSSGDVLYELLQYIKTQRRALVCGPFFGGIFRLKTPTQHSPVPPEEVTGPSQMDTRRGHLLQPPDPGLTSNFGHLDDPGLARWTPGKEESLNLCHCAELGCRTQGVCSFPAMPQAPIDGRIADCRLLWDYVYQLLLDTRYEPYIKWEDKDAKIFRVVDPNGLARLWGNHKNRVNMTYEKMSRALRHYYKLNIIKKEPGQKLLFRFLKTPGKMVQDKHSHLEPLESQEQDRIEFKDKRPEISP
# Outline: as §1
# ELF5 = molecular target: T11, ELF5 (Homo sapiens, UniProt Q9UKW6-2 1-255); conditions: protein: recombinant; tags: N-terminal GST; dsDNA, one strand shown
# T11 sequence: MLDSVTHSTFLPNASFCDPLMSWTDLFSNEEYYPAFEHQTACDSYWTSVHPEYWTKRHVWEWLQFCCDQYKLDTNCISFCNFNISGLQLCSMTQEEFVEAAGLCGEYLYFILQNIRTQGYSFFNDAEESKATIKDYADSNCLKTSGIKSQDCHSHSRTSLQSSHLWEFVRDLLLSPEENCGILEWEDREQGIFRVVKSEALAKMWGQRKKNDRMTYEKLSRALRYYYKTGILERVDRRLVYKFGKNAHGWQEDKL
# Outline: as §1
# ETV3 = molecular target: T12, ETV3 (Homo sapiens, UniProt P41162-2 1-143); conditions: protein: recombinant; tags: N-terminal GST; dsDNA, one strand shown
# T12 sequence: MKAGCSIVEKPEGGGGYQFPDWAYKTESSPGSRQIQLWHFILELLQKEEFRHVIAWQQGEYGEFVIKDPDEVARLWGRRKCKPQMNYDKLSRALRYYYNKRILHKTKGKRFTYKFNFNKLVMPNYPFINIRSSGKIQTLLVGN
# Outline: as §1
# ETV6 = ETV6 (Homo sapiens, UniProt P41212 1-452); conditions: protein: recombinant; tags: N-terminal GST; dsDNA, one strand shown
# Chain of ETV6 (P41212 whole entry): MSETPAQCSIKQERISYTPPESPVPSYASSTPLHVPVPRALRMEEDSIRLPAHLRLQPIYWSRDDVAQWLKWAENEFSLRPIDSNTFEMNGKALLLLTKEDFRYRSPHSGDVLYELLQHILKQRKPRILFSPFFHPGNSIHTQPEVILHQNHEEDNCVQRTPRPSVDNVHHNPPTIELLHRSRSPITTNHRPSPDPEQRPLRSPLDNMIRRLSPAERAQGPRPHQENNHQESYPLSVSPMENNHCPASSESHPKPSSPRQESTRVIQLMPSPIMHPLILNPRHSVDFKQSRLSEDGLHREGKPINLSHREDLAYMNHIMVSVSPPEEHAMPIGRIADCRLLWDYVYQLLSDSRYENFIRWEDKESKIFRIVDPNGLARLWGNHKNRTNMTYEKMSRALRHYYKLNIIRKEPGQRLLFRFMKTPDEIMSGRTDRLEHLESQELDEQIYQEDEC
# Outline: as §1
sequence,measurement,setting,value
ACTGAA,binding signal,FEV,"1.19 fold enrichment (6-mer frequency, TF over GST control)"
same,binding signal,ETV5,"1.19 fold enrichment (6-mer frequency, TF over GST control)"
same,binding signal,HSF1,"1.08 fold enrichment (6-mer frequency, TF over GST control)"
same,binding signal,SPIC,"1.31 fold enrichment (6-mer frequency, TF over GST control)"
same,binding signal,ELF4,"1.13 fold enrichment (6-mer frequency, TF over GST control)"
same,binding signal,ELK4,"1.16 fold enrichment (6-mer frequency, TF over GST control)"
same,binding signal,ETV2,"1.05 fold enrichment (6-mer frequency, TF over GST control)"
same,binding signal,ELF3,"1.37 fold enrichment (6-mer frequency, TF over GST control)"
same,binding signal,CRX,"1.04 fold enrichment (6-mer frequency, TF over GST control)"
same,binding signal,ETV1,"1.19 fold enrichment (6-mer frequency, TF over GST control)"
same,binding signal,ERF,"1.13 fold enrichment (6-mer frequency, TF over GST control)"
same,binding signal,ETV3L,"1.1 fold enrichment (6-mer frequency, TF over GST control)"
same,binding signal,ETS2,"1.23 fold enrichment (6-mer frequency, TF over GST control)"
same,binding signal,SPDEF,"1.21 fold enrichment (6-mer frequency, TF over GST control)"
same,binding signal,ETV7,"1.06 fold enrichment (6-mer frequency, TF over GST control)"
same,binding signal,ELF5,"1.11 fold enrichment (6-mer frequency, TF over GST control)"
same,binding signal,ETV3,"1.21 fold enrichment (6-mer frequency, TF over GST control)"
same,binding signal,ETV6,"1.17 fold enrichment (6-mer frequency, TF over GST control)"
